CYP2C9 activ: CYP2C9 (human) activation. P11712. recombinant CYP2C9, luciferin-H conversion, luminescence; hits give high values; factor 1 = untreated enzyme, 0 = blocked. activation factor at 5 µM. 96,000 compounds, 1.4% hits;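 active = activation factor of 2 or more for CYP2C9 at a 5 µM dose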
Target sequence (P11712 whole entry, looked up): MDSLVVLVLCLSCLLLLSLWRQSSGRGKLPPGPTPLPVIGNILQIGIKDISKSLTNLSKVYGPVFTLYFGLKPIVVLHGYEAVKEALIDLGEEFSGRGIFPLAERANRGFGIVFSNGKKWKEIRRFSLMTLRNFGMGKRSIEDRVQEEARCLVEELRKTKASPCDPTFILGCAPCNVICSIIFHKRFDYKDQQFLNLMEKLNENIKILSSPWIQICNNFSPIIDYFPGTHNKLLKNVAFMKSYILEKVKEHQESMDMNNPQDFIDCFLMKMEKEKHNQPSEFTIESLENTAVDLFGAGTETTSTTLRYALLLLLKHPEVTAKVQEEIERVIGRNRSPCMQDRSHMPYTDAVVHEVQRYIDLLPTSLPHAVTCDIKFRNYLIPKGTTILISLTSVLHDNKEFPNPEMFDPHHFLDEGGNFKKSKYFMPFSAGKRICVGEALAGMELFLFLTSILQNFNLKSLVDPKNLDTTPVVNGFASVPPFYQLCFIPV
CYP2C19 inhib: human CYP2C19 inhibition; inhibition, % at 5 µM; AID 778; CYP2C19 Supersomes, luciferin-H EGE luminescence, 30 min; 96,000 compounds, 21% hits;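 active = CYP2C19 inhibition above a set limit at 5 µM in the primary screen, cut at about 50% in these data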
CD11b adhes enh: CD11b/CD18-fibrinogen binding enhancement | P05107+P11215 | K562 CD11b/CD18 adhesion to fibrinogen, ATPlite luminescence | activation, % at 10 µM | 93,000 compounds, 0.07% hits | AID 1499;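 active = 10 µM primary screen giving 50% or more activity, confirmed by 40% or more on retest at that dose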
CYP2C9 inhib: human CYP2C9 inhibition | P11712 | CYP2C9 Supersomes, luciferin-H conversion, luminescence | inhibition, % at 5 µM | 96,000 compounds, 20% hits | AID 777;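 active = blocking of liver enzyme CYP2C9 beyond about 50% at 5 µM, limit read from the data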
CD11b adhes inh: CD11b/CD18-fibrinogen binding inhibition; P05107+P11215; K562 CD11b/CD18 adhesion to fibrinogen, ATPlite luminescence; Mn2+ added to activate the integrin; inhibition, % at 10 µM; 93,000 compounds, 0.54% hits;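 active = primary inhibition of 50% or more at 10 µM, then 40% or more on retest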
CYP2C19 act: cytochrome P450 2C19 (human) activation; activation factor at 5 µM; AID 1025; recombinant CYP2C19, luciferin-H EGE luminescence; hits give high values; 0 = fully inhibited enzyme, 1 = untreated enzyme; 96,000 tested, under 10 active;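 active = activation factor of at least 2 at 5 µM in the primary screen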
Hits are given with their value; n = inactive; x = no result given. Shown are actives, neighbours in structure and some others; about 28% of the full set was active somewhere.

SMILES	CYP2C9 activ	CYP2C19 inhib	CD11b adhes enh	CYP2C9 inhib	CD11b adhes inh	CYP2C19 act
COc1oc(-c2ccccc2)nc1C(F)(F)F	n	n	n	n	n	n
CCOc1ccc(Cc2nc(C)c(CC(=O)N3CCOCC3)c(=O)[nH]2)cc1	n	n	n	n	n	n
COc1cccc(OC)c1OCCCCCc1c(C)n[nH]c1C	n	85.6	n	n	n	n
Cc1ccc(OCCC(=O)OCC(=O)N2c3ccccc3CC2C)cc1 (stereo unspecified)	n	n	n	n	n	n
CCOC(=O)C1CCCN(c2c(NCCN3CCCCC3C)c(=O)c2=O)C1 (stereo unspecified)	n	n	n	n	n	n
N/C(Cc1ccc([N+](=O)[O-])cc1)=N\OC(=O)c1ccc([N+](=O)[O-])cc1	n	n	n	n	n	n
O=C(NCCCCNC(=O)c1ccc(Br)s1)c1ccc(Br)s1	n	n	n	n	n	n
COc1cccc(C2C(C(C)=O)=C(O)C(=O)N2CCc2c[nH]c3ccccc23)c1 (stereo unspecified)	n	n	n	70.2	n	n
O=C(N/N=C\c1cc(Cl)ccc1O)c1ccc(S(=O)(=O)N2CCCCC2)cc1	x	x	n	x	n	x
COc1cc(Br)c(S(=O)(=O)Nc2c(C)n(C)n(-c3ccccc3)c2=O)cc1OC	n	n	n	n	n	n
COc1ccccc1N1CCN(/N=C/C=C\c2ccco2)CC1	n	n	n	n	n	n
Cc1nn(C)cc1C(=O)Nc1cc(Oc2ccc(Cl)cc2)cc([N+](=O)[O-])c1	n	n	n	52	n	n
O=C(CNC(=O)c1cccs1)NC1=NCCS1	n	n	n	n	n	n
Cc1ccc(-n2sc3ccccc3c2=O)cc1S(=O)(=O)N1CCCCC1	n	n	n	89	n	n
O=C(CN1C(=O)CSc2ccccc21)N1CCc2ccccc21	n	82	n	n	n	n
COc1ccc(CCN2C(=O)CC(C(N)=O)SC2=Nc2ccccc2)cc1OC (stereo unspecified)	n	68	n	n	n	n
COc1ccc(-c2nnc(SC(C)C(=O)Nc3cccc(Cl)c3)o2)cc1 (stereo unspecified)	n	n	n	61	n	n
COc1ccc(Cl)cc1-n1c(=S)sc2c(=O)[nH]c(SCC(=O)NCC3CCCO3)nc21 (stereo unspecified)	n	n	n	53	n	n
CCOC(=O)C1C(=O)C(C(C)=O)C(=O)CC1CC(C)SCC (stereo unspecified)	n	n	n	n	n	n
CCOc1ccccc1NC(=O)CSc1nnc(-c2ccccn2)n1Cc1ccco1	n	72	n	79	n	n
CCC(=O)Nc1cc(C(=O)OC(C(=O)c2ccc(C)c(C)c2)c2ccccc2)ccc1C (stereo unspecified)	n	n	n	58	n	n
CCOC(=O)C1=C(C)NC(=O)NC1c1ccc2c(c1)OCO2 (stereo unspecified)	n	n	n	n	n	n
COc1ccc(CC(=O)NCc2ccccn2)cc1OC	n	n	x	n	x	n
Oc1ccc(CNCC2COc3ccccc3O2)cc1 (stereo unspecified)	n	56	n	n	n	n
O=C(CCCCn1c(=O)c2ccccc2n(CC(=O)Nc2ccc(F)cc2)c1=O)NCc1ccco1	n	55	x	81	x	n
SMILES	CYP2C9 activ	CYP2C19 inhib	CD11b adhes enh	CYP2C9 inhib	CD11b adhes inh	CYP2C19 act
CCSc1ncc(Cl)c(C(=O)Nc2sc3c(c2C(=O)NCc2cccnc2)CCCC3)n1	n	n	n	n	n	n
Nc1nc(CN2CCN(c3ccc(F)cc3)CC2)nc(N2CCCc3ccccc32)n1	n	60	n	53	n	n
COc1ccc(OC)c(NC(=O)c2nnn(CCc3ccccc3)c2N)c1	n	n	n	n	n	n
O=C(Nc1nc2c(c(=O)[nH]1)CCCC2)C1CC1	n	n	n	n	n	n
CCC(C)NC(=O)C1CN(S(=O)(=O)c2ccccc2)CCN1S(=O)(=O)c1ccccc1 (stereo unspecified)	n	66	n	n	n	n
Cc1cc(C2N=C(N)Nc3nc4ccccc4n32)c(C)n1-c1ccccc1Cl (stereo unspecified)	n	69	n	80	n	n
CCOC(=O)C1CCN(C(=O)COc2ccc(S(=O)(=O)NC(C)(C)C)cc2)CC1	n	n	n	n	n	n
CC(C)c1ccc(Oc2cccc(C(=O)/C(C#N)=C/N(C)C)c2)cc1	n	97.6	n	85.2	n	n
NC(CC(=O)O)c1ccc(Br)cc1 (stereo unspecified)	x	x	n	x	n	x
CC(=O)c1c(COC(=O)c2ccccc2)nc2ccccc2[n+]1[O-]	n	73	n	n	n	n
COc1ccc(NC(=O)CC(C)C)c(OC)c1	n	n	n	n	n	n
CCOC(=O)CSc1nc2ccccc2c(=O)n1CCC(=O)NCCc1ccc(OC)c(OC)c1	n	60	n	65	n	n
COc1cccc(C(c2sc3nc(C)nn3c2O)N2CCc3ccccc3C2)c1 (stereo unspecified)	n	78	n	53	n	n
COC(=O)CCN(C(=O)c1cccc(OC(C)=O)c1)c1ccccn1	n	n	n	n	n	n
O=C(Nc1ccc(-c2nnco2)cc1)c1ccccc1	n	83.4	n	77.0	n	n
Cc1ccc(C(=O)Nc2ccc(Cc3ccncc3)cc2)cc1[N+](=O)[O-]	n	91	n	90	n	n
O=C(N/C(=C\c1cccnc1)C(=O)N1CCOCC1)c1cccc(Br)c1	n	n	n	n	n	n
CCCOC(=O)C(C)n1cnc2sc(C)c(C)c2c1=O (stereo unspecified)	n	69.7	n	55.7	n	n
CCC(=O)Nc1ccc(-c2nc(-c3ccccc3)n(CC(=O)N3CCCCC3)n2)cc1	n	n	n	n	n	n
COc1cccc(NC(=O)c2nnn(CCc3ccccc3)c2N)c1	n	73	n	92	n	n
O=C1CC(c2cccs2)Cc2nc(NCC3CCCO3)ncc21 (stereo unspecified)	n	85	n	74	n	n
Cc1cc(C)n(-c2nc(NC(C)(C)C)nc(NC(C)(C)C)n2)n1	n	n	n	n	n	n
CSc1nc(C)cc(SCCO)n1	n	n	n	n	n	n
O=C(NCc1ccccc1F)C1CCCN(C(=O)NC2CCCCC2)C1 (stereo unspecified)	n	n	n	n	n	n
Cc1onc(-c2ccccc2)c1C(=O)N1CCCc2ccccc21	n	69	n	n	n	n
SMILES	CYP2C9 activ	CYP2C19 inhib	CD11b adhes enh	CYP2C9 inhib	CD11b adhes inh	CYP2C19 act
N=C1C(c2nc3ccccc3c(=O)[nH]2)=C(O)CN1CCc1ccccc1	n	63	n	60	n	n
CC(C)(CO)NCC(O)COc1ccc2c(c1)CCC2 (stereo unspecified)	x	x	n	x	n	x
CNC(=S)NNC(=O)Cn1ccc(C)n1	n	n	n	n	n	n
COc1cc(S(=O)(=O)n2c(C)nc3ccccc32)ccc1F	n	94	n	n	n	n
CC1(C(=O)CSc2nc3ccccc3s2)CCC(=O)O1 (stereo unspecified)	n	n	x	n	x	n
Cc1ccc(N=C2N=C(N)c3ccccc32)c(C)c1	n	n	n	58.5	n	n
COc1ccc(CNC(=O)COc2ccc([N+](=O)[O-])cc2)cc1	n	n	x	n	x	n
COc1ccc(NC(=O)CSc2c(C)n[nH]c2C)cc1	n	n	n	n	n	n
CCOc1ccc(/C=C/C(=O)Nc2ccc(OC)cc2[N+](=O)[O-])cc1	2.4	n	n	n	n	n
CCCC(C)NC(=O)c1ccc(C2SCC(=O)N2Cc2ccco2)cc1 (stereo unspecified)	n	n	n	n	n	n
